Among all 16,000 compounds or so, about 5,800 (36%) were called active. Not shown: some 23% with an inconclusive outcome. The list shows a part of the results. Values without a mark were called inactive. Calls follow the shape of the dose curve; as a rule, active = well fitted curve in the direction sought with a large enough effect; inconclusive = small, poorly fitted or top-dose-only effect, or effect the other way; inactive = no such curve, though single readings can be large or run the other way.
These compounds were tested against Cytochrome P450 2C19 (Homo sapiens) (UniProt P33261) (assay: Cytochrome panel assay with activity outcomes). Conditions: recombinant CYP, pro-luciferin dealkylation, luminescence, p450-cyp2c19; series mostly up to 57.1 µM.
Chain of Cytochrome P450 2C19 (Homo sapiens) (P33261 whole entry, looked up): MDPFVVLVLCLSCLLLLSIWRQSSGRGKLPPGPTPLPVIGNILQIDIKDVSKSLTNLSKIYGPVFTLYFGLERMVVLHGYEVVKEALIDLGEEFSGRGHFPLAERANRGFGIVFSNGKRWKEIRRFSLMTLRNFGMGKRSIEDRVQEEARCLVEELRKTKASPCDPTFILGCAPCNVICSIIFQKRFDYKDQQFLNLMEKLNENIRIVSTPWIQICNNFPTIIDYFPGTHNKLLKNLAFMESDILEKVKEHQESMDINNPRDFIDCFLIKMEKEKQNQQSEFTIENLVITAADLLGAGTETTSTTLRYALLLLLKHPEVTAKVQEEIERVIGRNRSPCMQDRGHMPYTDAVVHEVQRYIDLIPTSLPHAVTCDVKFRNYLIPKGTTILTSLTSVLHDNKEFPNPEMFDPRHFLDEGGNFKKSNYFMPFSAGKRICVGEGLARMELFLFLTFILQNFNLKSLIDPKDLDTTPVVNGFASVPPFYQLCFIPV
% is scaled to controls: 0 for no effect and ±100 for the full control effect.

| SMILES | activity, negative = inhibition | AC50 |
| --- | --- | --- |
| COc1ccc(NC(=O)CSc2nnc(Cc3cccn3C)n2CCc2ccccc2)c(OC)c1 |  | 3.16 µM (active) |
| CN(C)c1ncc2ncc(=O)n(CCc3ccccc3)c2n1 |  | 2 µM (active) |
| CCn1c2ccccc2c2cc(N=C3SC(CC(=O)Nc4ccccc4)C(=O)N3C)ccc21 (stereo unspecified) |  | 2 µM (active) |
| Cc1cccc(CNc2ncnc3ccc(-c4ccoc4)cc23)c1 |  | 7.94 µM (active) |
| O=c1n(CCCN2CCN(c3cccc(Cl)c3)CC2)nc2ccccn12 |  | inactive |
| CN(C)CC[C@H](c1ccc(Br)cc1)c1ccccn1 |  | inactive |
| C[C@H](c1ccccc1)N1C(=O)[C@H]2[C@@H]3[C@H](O)[C@H](O)CC(=O)[C@H]3CC[C@H]2C1=O | -0.855% [at 11.4 µM] |  |
| COC(=O)CCSc1cc([N+](=O)[O-])cc2c1c(C1OCCS1)nn2-c1ccccc1 (stereo unspecified) |  | 25.1 µM (active) |
| COC(=O)c1cc(NS(=O)(=O)c2ccc(N3CCCCCC3)c([N+](=O)[O-])c2)cc(C(=O)OC)c1 |  | 5.62 µM (active) |
| Cc1ccc(OCCCC(=O)Nc2ccccc2C(F)(F)F)cc1 |  | 6.31 µM (active) |
| CN1CCN(c2cc(-c3ccccc3C(F)(F)F)ncn2)CC1 |  | 10 µM (active) |
| CC(C)=CCC1=C(OCC(=O)O)C(=O)c2ccccc2C1=O |  | 1.26 µM (active) |
| c1ccc2c(CSCc3cccc4ccccc34)cccc2c1 |  | 0.126 µM (active) |
| O=C(c1ccccc1)c1ccc2n1CC[C@H]2C(=O)O |  | inactive |
| CCN(CC)[C@@H](C)CN1c2ccccc2Sc2ccccc21 |  | inactive |
| Cc1nc2cnc(N(C)C)nc2n(CCc2ccccc2)c1=O |  | 0.631 µM (active) |
| CCOC(=O)C1=C(C)C(c2ccccc2OC)NC(=S)N1 (stereo unspecified) |  | 5.62 µM (active) |
| Cc1cc([N+](=O)[O-])ccc1NCc1ccccc1 |  | 2 µM (active) |
| CC(=O)OC[C@@H]1O[C@@H](O/N=C2/C[C@@H](O)[C@@H](O)[C@@H]3[C@@H]4C(=O)N([C@@H](C)c5ccccc5)C(=O)[C@H]4CC[C@H]23)[C@H](OC(C)=O)[C@H](OC(C)=O)[C@@H]1OC(C)=O | -3.3% [at 11.4 µM] |  |
| CCCC[C@@H]1C[C@H]1C(NC(=O)c1ccco1)c1ccccc1 (stereo partly specified) |  | 1.26 µM (active) |
| OC[C@H](S)CS | -35.3% [at 11.4 µM] |  |
| CCCCCCCCCCCC1=C(O)C(=O)C=C(O)C1=O |  | inactive |
| COC(=O)[C@@]1(Cc2ccc(F)cc2)[C@@H]2C(=CC(=O)[C@H]2CC(=O)C(=O)N(C)C)CN1C(=O)c1ccccc1 |  | 25.1 µM (active) |

| SMILES | activity, negative = inhibition | AC50 |
| --- | --- | --- |
| Cc1ccc(N2CC(C(=O)Nc3cc(C)on3)CC2=O)cc1 (stereo unspecified) |  | 5.62 µM (active) |
| OC(COCC1COc2ccccc2O1)CN1CCc2ccccc2C1 (stereo unspecified) |  | 5.01 µM (active) |
| Nc1nc2c(ncn2[C@@H]2C=C[C@@H](CO)C2)c(=O)[nH]1 | -3.48% [at 11.4 µM] |  |
| Cn1c(=O)[nH]c(=O)c2c1nc(NCCCO)n2CCCc1ccccc1 |  | inactive |
| Cn1ncc(C#N)c1/N=C/N1CCCCCC1 |  | 14.1 µM (active) |
| N#Cc1nc(-c2ccc(OCc3ccccc3)cc2)oc1NCCN1CCOCC1 |  | 5.62 µM (active) |
| O=C(CSc1nnc(SCc2cccc3ccccc23)s1)c1ccc2c(c1)OCO2 |  | 2.51 µM (active) |
| COc1ccc(C(=O)NC2CCN(C(=S)Nc3cccc(C)c3)CC2)cc1 |  | 8.91 µM (active) |
| COc1cccc(CC(C(=O)Nc2cc(C)ccc2C)c2nn[nH]n2)c1OC (stereo unspecified) |  | 11.2 µM (active) |
| COCc1cc(=O)[nH]c2cc(NC(=O)C(F)(F)F)c(C)cc12 |  | inactive |
| C[C@@H](CCc1ccc(O)cc1)NCCc1ccc(O)c(O)c1 |  | inactive |
| CCn1c(CSCc2ccc(C)cc2)nnc1SCC(=O)NCc1ccccc1 |  | 14.1 µM (active) |
| COc1ccccc1CN1CCCC2(CCN(C(=O)c3cnccn3)CC2)C1 |  | inactive |
| COCCNc1cc(-c2c(C)noc2C)ncn1 |  | inactive |
| C[C@@]1(C(NC(=O)Cc2ccccc2)c2ccc(-c3ccccc3)cc2)C[C@H]1C1CCCCC1 (stereo partly specified) |  | inactive |
| CCOC(=O)CCN1C(=O)[C@H]2[C@H]3[C@H](O)[C@H](O)C/C(=N/OC/C=C(\C)CCC=C(C)C)[C@H]3CC[C@@H]2C1=O | 12.1% [at 11.4 µM] |  |
| CCC[C@@H]1O[C@@H]2C[C@@H]3[C@H]4CCC5=CC(=O)C=C[C@@]5(C)[C@H]4[C@H](O)C[C@@]3(C)[C@@]2(C(=O)CO)O1 |  | inactive |
| COC(=O)[C@H]1C[C@@H]1[C@H](NC(=O)OCc1ccccc1)c1ccccc1 |  | 3.16 µM (active) |
| Cc1ccc2[nH]c3c(N4CCc5ccccc5C4)ncnc3c2c1 |  | 1.58 µM (active) |
| Cc1ccc(C(=O)COC(=O)CNC(=O)C(c2ccccc2)c2ccccc2)cc1[N+](=O)[O-] |  | 5.01 µM (active) |
| O=C(O)c1ccc(CNCc2ccccc2)cc1 | -4.75% [at 11.4 µM] |  |
| Cc1cc(C)cc(C(=N)c2ccccc2Cc2cccc3ccccc23)c1 |  | 1.58 µM (active) |
| N#Cc1c(NC(=O)CCN2C(=O)c3ccccc3C2=O)oc(-c2ccccc2)c1-c1ccccc1 |  | 3.16 µM (active) |

| SMILES | activity, negative = inhibition | AC50 |
| --- | --- | --- |
| COc1ccc(C2=NC(C(F)(F)F)(C(F)(F)F)c3c(n(C)c(=O)n(C)c3=O)N2)cc1 |  | inactive |
| OC[C@@H]1O[C@@H](n2cnc3c(NC4CCCC4)ncnc32)[C@H](O)[C@H]1O |  | inactive |
| CCOCCCn1cnc2c([nH]c3cc(OC)ccc32)c1=O |  | 1.41 µM (active) |
| CCO[P@]1(=O)OC[C@@H]2O[C@H](n3cnc4c(N)ncnc43)[C@H](O)[C@@H]2O1 | 14% [at 11.4 µM] |  |
| O=C(c1ccc(Cl)c(Cl)c1)c1cc(-c2ccccn2)c(N2CCOCC2)s1 |  | 7.94 µM (active) |
| CCCCn1c(SCC(N)=O)nc2ccc(N3CCOCC3)cc2c1=O |  | inactive |
| Nc1[nH]nc2nc3ccccc3nc12 |  | 0.631 µM (active) |
| COC(=O)c1c(NC(=O)c2ccco2)sc2c1CCC2 |  | 4.47 µM (active) |
| O=C(c1cc(-c2cccs2)on1)N1CCN(c2ccc(F)cc2)CC1 |  | 1.41 µM (active) |
| COc1ccc2c(c1)c(CC(=O)O)c(C)n2C(=O)c1ccccc1 |  | inactive |
| CN1CCC2(CC1)C1CN(C)CC=C1C(C#N)=C(N)C2(C#N)C#N (stereo unspecified) |  | inactive |
| COc1ncc2nc(-c3cccs3)c(=O)n(C)c2n1 |  | inactive |
| Cc1cc(C)c(-c2cc([C@H](C)O/N=C3/[C@H]4OC4[C@@H](O)[C@H]4[C@H]3CCn3c(=O)n(-c5ccccc5)c(=O)n34)on2)c(C)c1 (stereo partly specified) | -40% [at 11.4 µM] |  |
| COc1ccc(-n2cccc2C=O)cc1OC |  | inactive |
| CCOc1ccc2c(c1)nc(SCC(=O)c1ccc(Br)s1)n2C |  | 0.708 µM (active) |
| O=c1c(-c2cc(F)cc(F)c2)nc2cnc(N3CCOCC3)nc2n1C1CC1 |  | inactive |
| Cc1n[nH]c(=O)nc1NCc1ccccc1Cl |  | 28.2 µM (active) |
| O=C(N/N=C/c1ccc2c(c1)OCO2)/C(=C/c1ccc2c(c1)OCO2)NC(=O)c1ccccc1 |  | 14.1 µM (active) |
| CSc1nc(C)c(CCOC(=O)c2cccc(C)c2)c(=O)[nH]1 |  | 3.16 µM (active) |
| CCCCC1=NN2C(=N)CC(=O)N=C2S1 |  | inactive |
| COc1ncc2nc(-c3ccc(F)cc3)c(=O)n(CCc3ccccc3)c2n1 |  | inactive |
| O=[N+]([O-])c1ccc2ncccc2c1CCc1c([N+](=O)[O-])ccc2ncccc12 | 39.5% [at 11.4 µM] |  |
| NC(=O)C1(N2CCCCC2)CCN(C(=O)c2cccn3c(=O)c4cc(Cl)ccc4nc23)CC1 |  | 14.1 µM (active) |

| SMILES | activity, negative = inhibition | AC50 |
| --- | --- | --- |
| Nc1nc(N)nc(CC(=O)O)n1 | -6.24% [at 11.4 µM] |  |
| C[C@@](N)(C(=O)O)c1ccc(P(=O)(O)O)cc1 |  | inactive |
| O=c1c2ccccc2sc2c(CO)ccc(NCCN3CCCCC3)c12 | -24.6% [at 11.4 µM] |  |
| COc1ccc(OC)c(S(=O)(=O)N2CCC(C(=O)Nc3ccc(C)c(C)c3)CC2)c1 |  | 14.1 µM (active) |
| Cc1n[nH]c(=O)n1-c1cccc(C(F)(F)F)c1 |  | inactive |
| O=C1/C(=C/c2ccccc2)[C@@H](NC2CCCCC2)c2ccccc21 |  | 1.26 µM (active) |
| COc1ccc(CCNC(=O)COC(=O)c2cnc(C)cn2)cc1 |  | inactive |
| NCCCCC(=O)O |  | inactive |
| O=c1c(-c2cccc(Cl)c2)nc2cncnc2n1Cc1ccccc1Cl |  | 5.01 µM (active) |
| CCCCN(CC)C(=O)Cc1ccccc1OC |  | 4.47 µM (active) |
| O=C(NCCCN1CCOCC1)c1cc2c(s1)CSC2 |  | inactive |
| COC(=O)c1ccc(NC(=O)c2cc3sccc3n2C)cc1 |  | 7.94 µM (active) |
| Cc1[nH]c2c(C)ccc(C)c2c1CC(=O)O |  | 0.316 µM (active) |
| COc1ccc(C(OCCN2CCC[C@@H](C(=O)O)C2)(c2ccc(OC)cc2)c2ccc(OC)cc2)cc1 |  | inactive |
| COc1ccccc1CN1CCCC2(CCN(C(=O)c3ccco3)CC2)C1 |  | inactive |
| CN1Cc2c(N)cccc2[C@H](c2ccccc2)C1 |  | inactive |
| Cc1oc(C(C)(C)C)cc1C(=O)Nc1cccc(/C=C/C(=O)O)c1 |  | inactive |
| CCCCOc1ccc(CNn2c(C)nc3ccccc3c2=O)cc1 |  | 0.112 µM (active) |
| O=C1CC(c2ccc3c(c2)OCO3)Sc2nc3ccccc3n21 (stereo unspecified) |  | 2 µM (active) |
| Cc1cc(NC(=O)CCC(=O)N(CC2CCCO2)C(C(=O)NC2CCCC2)c2cccnc2)no1 (stereo unspecified) |  | inactive |
| CC(C)(C)NC[C@H](O)COc1cccc2c1CCCC2=O |  | inactive |
| O=[N+]([O-])c1ccc(S(=O)(=O)Cc2ccccc2)c2nonc12 |  | 3.16 µM (active) |

— PubChem BioAssay AID1851 (National Center for Advancing Translational Sciences (NCATS), 2009)
